# Results: PubChem BioAssay (NCATS)
# Records with an inconclusive call do not appear. Where a call stands in place of a potency, no number is given. The source made the active and inactive calls. Calls follow the shape of the dose curve; as a rule, active = well fitted curve in the direction sought with a large enough effect; inconclusive = small, poorly fitted or top-dose-only effect, or another doubt; inactive = no such curve, though single readings can be large; an effect the other way counts as inactive or inconclusive.
# Assays:
# WaGa = experiment: qHTS assay to identify novel small-molecules to repurpose for Merkel cell carcinoma treatment (AID 1296009); conditions: MCC and control cell lines, CellTiter-Glo viability, 72 h; series mostly up to 46 µM; also: nearly all actives have a fitted effect of over 60% in size
# How it was run: (§1)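 Cells were treated for 72 hr at 37 degree celsius with compounds in 8- or 11-point dose response. Viability was read by CellTiter-Glo luminescence, normalized to no-cell (cytotoxicity) and DMSO controls.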
# C33A = experiment: Primary qHTS to identify gynecologic anti-cancer compounds using libraries of approved drugs and bioactive compounds (AID 1345084); conditions: Gynecologic cancer cell panel viability, ATPlite luminescence, 48 h; series mostly up to 57.5 µM; also: nearly all actives have a fitted effect of over 55% in size
# How it was run: (§2)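 ATP-based viability (ATPlite), 1,000 cells/well, 16 h pre-incubation, 48 h compound at 37 C, 5% CO2, 15 min RT before read.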
# HeLa = experiment: as above; conditions: Gynecologic cancer cell panel viability, ATPlite luminescence, 48 h; series mostly up to 57.5 µM
# How it was run: as §2
# Hek293T = experiment: as above; conditions: Gynecologic cancer cell panel viability, ATPlite luminescence, 48 h, control line for the selectivity index; series mostly up to 57.5 µM
# How it was run: as §2
# JEG-3 = experiment: as above; conditions: Gynecologic cancer cell panel viability, ATPlite luminescence, 48 h; series mostly up to 57.5 µM
# How it was run: as §2
# Tov-21-G = experiment: as above; conditions: Gynecologic cancer cell panel viability, ATPlite luminescence, 48 h; series mostly up to 57.5 µM
# How it was run: as §2
# Tov112D = experiment: as above; conditions: Gynecologic cancer cell panel viability, ATPlite luminescence, 48 h; series mostly up to 57.5 µM
# How it was run: as §2
# [1] = qHTS assay to identify inhibitors of the type 1 interferon - major histocompatibility complex class I in skeletal muscle: Counter screen cell viability and HiBit confirmation (AID 1347412); conditions: iHSKM muscle cells + IFN-b, HiBiT or CellTiter-Glo, 24 h; Potency: HiBiT; Viability, at 45.9 µM (top of the series); also: nearly all actives have a fitted effect of over 60% in size
# How it was run: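 HLA-B*08:01–HiBiT knock-in immortalized human myoblasts (C25cl48) stimulated with 4.0 ng/ml human IFN-beta and dosed with compound in a 12-point 1:3 titration (top final 46 uM). After 24 hrs at 37 C, HiBiT lytic luminescence or CellTiter Glo ATP read out.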
# Es-2 = experiment: Primary qHTS to identify gynecologic anti-cancer compounds using libraries of approved drugs and bioactive compounds (AID 1345084); conditions: Gynecologic cancer cell panel viability, ATPlite luminescence, 48 h; series mostly up to 57.5 µM; also: nearly all actives have a fitted effect of over 55% in size
# How it was run: as §2
# PA-1 = experiment: as above; conditions: Gynecologic cancer cell panel viability, ATPlite luminescence, 48 h; series mostly up to 57.5 µM
# How it was run: as §2
# SKOV3 = experiment: as above; conditions: Gynecologic cancer cell panel viability, ATPlite luminescence, 48 h; series mostly up to 57.5 µM
# How it was run: as §2
# MKL-2 = experiment: qHTS assay to identify novel small-molecules to repurpose for Merkel cell carcinoma treatment (AID 1296009); conditions: MCC and control cell lines, CellTiter-Glo viability, 72 h; series mostly up to 46 µM; also: nearly all actives have a fitted effect of over 60% in size
# How it was run: as §1
# OV90 = experiment: Primary qHTS to identify gynecologic anti-cancer compounds using libraries of approved drugs and bioactive compounds (AID 1345084); conditions: Gynecologic cancer cell panel viability, ATPlite luminescence, 48 h; series mostly up to 57.5 µM; also: nearly all actives have a fitted effect of over 55% in size
# How it was run: as §2
# UISO = experiment: qHTS assay to identify novel small-molecules to repurpose for Merkel cell carcinoma treatment (AID 1296009); conditions: MCC and control cell lines, CellTiter-Glo viability, 72 h; series mostly up to 46 µM; also: nearly all actives have a fitted effect of over 60% in size
# How it was run: as §1
# CASKI = experiment: Primary qHTS to identify gynecologic anti-cancer compounds using libraries of approved drugs and bioactive compounds (AID 1345084); conditions: Gynecologic cancer cell panel viability, ATPlite luminescence, 48 h; series mostly up to 57.5 µM; also: nearly all actives have a fitted effect of over 55% in size
# How it was run: as §2
# NIH3T3 = experiment: qHTS assay to identify novel small-molecules to repurpose for Merkel cell carcinoma treatment (AID 1296009); conditions: MCC and control cell lines, CellTiter-Glo viability, 72 h; at 44.8 µM (top of the series) unless noted; also: nearly all actives have a fitted effect of over 60% in size
# How it was run: as §1
# Potency is read from the fitted curve at half-maximal effect.
smiles,measurement,setting,value
CC(C)(N)c1ccc(-c2nc3ccccc3nc2-c2ccccc2)cc1,Potency,WaGa,18700 nM (active)
same,Potency,C33A,inactive
same,Potency,HeLa,inactive
same,Potency,Hek293T,inactive
same,Potency,JEG-3,inactive
same,Potency,Tov-21-G,inactive
same,Potency,Tov112D,inactive
same,Potency,[1],inactive
COc1ccc(S(=O)(=O)Nc2cccnc2Nc2ccc(O)cc2)cc1,Potency,C33A,8910 nM (active)
same,Potency,Es-2,2240 nM (active)
same,Potency,HeLa,1780 nM (active)
same,Potency,JEG-3,2000 nM (active)
same,Potency,PA-1,1000 nM (active)
same,Potency,SKOV3,6310 nM (active)
same,Potency,Tov112D,1780 nM (active)
CCc1ccc(C(=O)Nc2cc(CN3CCN(C)CC3)cc(C(F)(F)F)c2)cc1C#Cc1cnc2ccnn2c1,Potency,MKL-2,18700 nM (active)
same,Potency,OV90,inactive
same,Potency,[1],24900 nM (active)
NS(=O)(=O)OC[C@@H]1C[C@@H](n2ccc3c(N[C@H]4CCc5ccccc54)ncnc32)C[C@H]1O,Potency,UISO,1180 nM (active)
same,Potency,WaGa,1480 nM (active)
CCCCCCCCc1ccc(CCC(N)(CO)CO)cc1,Potency,WaGa,inactive
CCc1nc(-c2cccc(C)c2)c(-c2ccnc(NC(=O)c3ccccc3)c2)s1,Potency,C33A,inactive
same,Potency,CASKI,inactive
same,Potency,Es-2,inactive
same,Potency,HeLa,inactive
same,Potency,Hek293T,inactive
same,Potency,JEG-3,inactive
same,Potency,PA-1,inactive
same,Potency,Tov-21-G,inactive
same,Potency,Tov112D,inactive
Oc1ccc([C@@H]2Oc3ccc(O)cc3[C@@H]3CCC[C@@H]32)cc1,Potency,UISO,18700 nM (active)
same,Potency,C33A,inactive
same,Potency,Es-2,inactive
same,Potency,OV90,inactive
same,Potency,Tov-21-G,inactive
C[C@@]12C(=O)OC(=O)[C@@]1(C)C1CCC2O1,Potency,MKL-2,4180 nM (active)
same,Potency,WaGa,2960 nM (active)
C=CC[C@@H]1C=C(C)C[C@H](C)C[C@H](OC)[C@H]2O[C@@](O)(C(=O)C(=O)N3CCCC[C@H]3C(=O)O[C@H](C(C)=C[C@@H]3CC[C@H](O)[C@H](OC)C3)[C@@H](C)[C@@H](O)CC1=O)[C@@H](C)C[C@@H]2OC,outcome,NIH3T3,inactive
O=c1[nH]c(=O)n([C@H]2C[C@@H](O)[C@@H](CO)O2)cc1F,Potency,WaGa,66.2 nM (active)
C[C@@H]1C(=O)O[C@H]2CC34[C@H]5C[C@@H](C(C)(C)C)C36[C@H](OC(=O)[C@@H]6O)O[C@@]4(C(=O)O5)[C@]21O (stereo partly specified),outcome,NIH3T3,inactive
same,Potency,UISO,inactive
Cc1cc(Nc2ncc3c(n2)N(C)C(=O)N(c2cc(NC(=O)c4cccc(C(F)(F)F)c4)ccc2C)C3)n(C)n1,Potency,UISO,526 nM (active)
same,Potency,[1],883 nM (active)
N#Cc1c(NC(=O)c2cccc3ccccc23)sc2c1CCCC2,Potency,UISO,1050 nM (active)
CCOc1cc2c(c(F)c1OCC)C(=N)N(CC(=O)c1cc(N3CCOCC3)c(OC)c(C(C)(C)C)c1)C2,Potency,WaGa,inactive
same,Potency,CASKI,inactive
same,Potency,Es-2,inactive
same,Potency,HeLa,inactive
same,Potency,Hek293T,inactive
same,Potency,JEG-3,inactive
same,Potency,Tov-21-G,inactive
same,Potency,Tov112D,inactive
C=CCNC1=C2C[C@@H](C)C[C@H](OC)[C@@H](O)[C@@H](C)C=C(C)[C@H](OC(N)=O)[C@@H](OC)C=CC=C(C)C(=O)NC(=CC1=O)C2=O,Potency,UISO,1480 nM (active)
same,Potency,WaGa,1660 nM (active)
CC(C)c1cnn2c(NCc3ccccc3)cc(NCCCCCCN)nc12,Potency,UISO,inactive
same,Potency,WaGa,inactive
same,Potency,[1],inactive
FC(F)(F)c1ccc(Nc2nc3ccc(Oc4ccnc(-c5ncc(C(F)(F)F)[nH]5)c4)cc3[nH]2)cc1,Potency,C33A,inactive
same,Potency,CASKI,inactive
same,Potency,Es-2,inactive
same,Potency,HeLa,inactive
same,Potency,Hek293T,inactive
same,Potency,JEG-3,inactive
same,Potency,Tov112D,inactive
CN1CCc2c(c3ccccc3n2Cc2ccc(C(=O)NO)cc2)C1,Potency,WaGa,20900 nM (active)
same,Potency,C33A,inactive
same,Potency,CASKI,inactive
same,Potency,Es-2,inactive
same,Potency,HeLa,inactive
same,Potency,Hek293T,inactive
same,Potency,JEG-3,inactive
same,Potency,OV90,inactive
same,Potency,SKOV3,inactive
same,Potency,Tov112D,inactive
Cc1cnc(NC(=O)Nc2cc(Br)c(C)cc2OC[C@@H]2CNCCO2)cn1,Potency,MKL-2,inactive
same,Potency,WaGa,inactive
same,Potency,[1],inactive
Cc1ccc(-n2[nH]c(C)c(N=Nc3cccc(-c4cccc(C(=O)O)c4)c3O)c2=O)cc1C,Potency,C33A,inactive
same,Potency,CASKI,inactive
same,Potency,HeLa,inactive
same,Potency,JEG-3,inactive
same,Potency,OV90,inactive
same,Potency,PA-1,1580 nM (active)
same,Potency,SKOV3,inactive
COc1cc(O)c2c(c1)C1OC1C[C@H](O)[C@H](O)C(=O)C=CC[C@H](C)OC2=O (stereo partly specified),Potency,UISO,20900 nM (active)
same,Potency,[1],8830 nM (active)
CCc1c(O)cc(O)c(C(=O)c2ccc(OCCN3CCOCC3)c(OC)c2)c1CC(=O)N(CCOC)CCOC,Potency,UISO,1480 nM (active)
Cn1c(Nc2ccc(C(F)(F)F)cc2)nc2cc(Oc3ccnc(-c4ncc(C(F)(F)F)[nH]4)c3)ccc21,Potency,UISO,3720 nM (active)
same,Potency,WaGa,18700 nM (active)
NC(=O)Nc1sc(-c2ccc(F)cc2)cc1C(N)=O,Potency,UISO,4690 nM (active)
same,Potency,WaGa,5260 nM (active)
